Data as given in article PMC7862700, “An all-to-all approach to the identification of sequence-specific readers for epigenetic DNA modifications on cytosine”.

What was measured:
Assay in all cases: DAPPL (digital affinity profiling via proximity ligation, sequencing); 10 mM Tris-HCl pH 7.5, 50 mM NaCl, 1 mM DTT, 4% glycerol, room temperature, 30 min; GST-TFs on glutathione beads, 16-mer random dsDNA library, 0.1% formaldehyde crosslink after washing; high values mean tight binding
FEV = biological target: T1, FEV (Homo sapiens, UniProt Q99581 1-238); settings: protein: recombinant; tags: N-terminal GST; dsDNA, one strand shown
T1 sequence: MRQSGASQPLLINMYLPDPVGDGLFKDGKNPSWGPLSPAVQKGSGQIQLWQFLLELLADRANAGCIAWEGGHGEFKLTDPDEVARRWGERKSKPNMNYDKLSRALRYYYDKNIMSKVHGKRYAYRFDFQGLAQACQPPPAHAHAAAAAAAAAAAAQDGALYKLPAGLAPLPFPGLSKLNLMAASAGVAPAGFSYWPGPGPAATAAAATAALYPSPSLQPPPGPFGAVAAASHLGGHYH
Method in brief: (§1)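 Human transcription factors carrying a GST fusion were produced in yeast, bound to glutathione beads, tagged with DNA barcodes and pooled together with a tag-only sample. Each pool was held with 200 nmole of a random double-stranded 16-mer DNA library in Tris/NaCl/DTT/glycerol buffer for 30 min at room temperature, then washed, crosslinked in 0.1% formaldehyde, proximity-ligated with BsaI/T4 ligase (1 h, 37 °C), PCR-amplified and sequenced on an Illumina NextSeq500. Binding signal is the read frequency of each hexamer for a given factor divided by its frequency in the tag-only sample.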

ETV5 = ETV5 (Homo sapiens, UniProt P41161 1-510); settings: protein: recombinant; tags: N-terminal GST; dsDNA, one strand shown
Chain of ETV5 (P41161 whole entry): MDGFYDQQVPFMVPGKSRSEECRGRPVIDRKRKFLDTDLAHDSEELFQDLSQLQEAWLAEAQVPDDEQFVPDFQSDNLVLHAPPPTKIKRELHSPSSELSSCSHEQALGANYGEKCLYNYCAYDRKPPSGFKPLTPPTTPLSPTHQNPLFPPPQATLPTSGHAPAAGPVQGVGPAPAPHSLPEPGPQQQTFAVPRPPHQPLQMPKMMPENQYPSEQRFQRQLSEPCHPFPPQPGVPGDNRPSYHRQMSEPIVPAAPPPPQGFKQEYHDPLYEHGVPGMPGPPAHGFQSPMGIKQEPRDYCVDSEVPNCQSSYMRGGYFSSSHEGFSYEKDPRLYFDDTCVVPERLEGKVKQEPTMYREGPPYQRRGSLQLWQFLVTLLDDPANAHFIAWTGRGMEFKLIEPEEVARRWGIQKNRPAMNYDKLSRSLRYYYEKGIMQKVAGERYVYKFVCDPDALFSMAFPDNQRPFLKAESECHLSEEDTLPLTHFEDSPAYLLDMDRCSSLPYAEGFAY
Method in brief: as §1

HSF1 = HSF1 (Homo sapiens, UniProt Q00613 1-529); settings: protein: recombinant; tags: N-terminal GST; chain copies: 3; dsDNA, one strand shown
Chain of HSF1 (Q00613 whole entry): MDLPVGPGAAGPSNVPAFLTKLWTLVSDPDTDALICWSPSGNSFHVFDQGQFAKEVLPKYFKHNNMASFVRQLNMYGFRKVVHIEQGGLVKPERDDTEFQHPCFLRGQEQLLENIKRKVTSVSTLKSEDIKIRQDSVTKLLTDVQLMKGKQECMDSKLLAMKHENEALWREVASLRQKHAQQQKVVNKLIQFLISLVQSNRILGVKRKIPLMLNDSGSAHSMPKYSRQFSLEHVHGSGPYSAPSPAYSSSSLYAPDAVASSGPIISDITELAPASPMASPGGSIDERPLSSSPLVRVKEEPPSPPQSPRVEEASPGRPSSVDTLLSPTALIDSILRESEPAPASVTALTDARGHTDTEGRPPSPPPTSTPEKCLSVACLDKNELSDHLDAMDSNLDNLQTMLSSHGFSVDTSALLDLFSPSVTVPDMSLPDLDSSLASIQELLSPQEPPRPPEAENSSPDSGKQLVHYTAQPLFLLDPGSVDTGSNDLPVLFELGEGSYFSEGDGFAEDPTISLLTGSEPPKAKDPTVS
Method in brief: as §1

SPIC = biological target: T2, SPIC (Homo sapiens, UniProt Q8N5J4 1-248); settings: protein: recombinant; tags: N-terminal GST; dsDNA, one strand shown
T2 sequence: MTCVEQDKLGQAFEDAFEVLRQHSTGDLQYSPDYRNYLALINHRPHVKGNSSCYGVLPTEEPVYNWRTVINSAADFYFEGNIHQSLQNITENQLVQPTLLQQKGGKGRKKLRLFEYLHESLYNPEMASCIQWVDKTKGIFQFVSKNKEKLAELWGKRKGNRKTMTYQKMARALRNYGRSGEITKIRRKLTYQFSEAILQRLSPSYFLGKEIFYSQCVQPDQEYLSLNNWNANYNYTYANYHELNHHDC
Method in brief: as §1

ELF4 = ELF4 (Homo sapiens, UniProt Q99607 1-663); settings: protein: recombinant; tags: N-terminal GST; dsDNA, one strand shown
Chain of ELF4 (Q99607 whole entry): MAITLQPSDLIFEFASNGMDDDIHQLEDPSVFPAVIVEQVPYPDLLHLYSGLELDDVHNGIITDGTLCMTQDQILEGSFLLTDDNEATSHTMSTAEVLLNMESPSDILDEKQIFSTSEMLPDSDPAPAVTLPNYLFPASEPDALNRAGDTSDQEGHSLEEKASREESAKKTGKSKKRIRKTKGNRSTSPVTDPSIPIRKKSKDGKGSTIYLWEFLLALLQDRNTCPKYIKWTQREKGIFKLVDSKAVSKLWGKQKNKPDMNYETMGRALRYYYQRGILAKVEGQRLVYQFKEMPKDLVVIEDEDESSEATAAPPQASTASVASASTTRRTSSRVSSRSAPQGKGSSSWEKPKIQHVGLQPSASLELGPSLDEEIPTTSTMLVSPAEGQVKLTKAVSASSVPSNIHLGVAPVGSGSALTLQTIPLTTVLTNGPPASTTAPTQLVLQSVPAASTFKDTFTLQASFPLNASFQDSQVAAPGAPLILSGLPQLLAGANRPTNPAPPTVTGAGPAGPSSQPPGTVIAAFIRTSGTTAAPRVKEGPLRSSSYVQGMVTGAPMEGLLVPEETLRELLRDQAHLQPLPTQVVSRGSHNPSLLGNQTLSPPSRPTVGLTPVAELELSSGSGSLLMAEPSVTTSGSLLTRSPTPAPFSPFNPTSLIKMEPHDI
Method in brief: as §1

ELK4 = biological target: T3, ELK4 (Homo sapiens, UniProt P28324-2 1-405); settings: protein: recombinant; tags: N-terminal GST; dsDNA, one strand shown
T3 sequence: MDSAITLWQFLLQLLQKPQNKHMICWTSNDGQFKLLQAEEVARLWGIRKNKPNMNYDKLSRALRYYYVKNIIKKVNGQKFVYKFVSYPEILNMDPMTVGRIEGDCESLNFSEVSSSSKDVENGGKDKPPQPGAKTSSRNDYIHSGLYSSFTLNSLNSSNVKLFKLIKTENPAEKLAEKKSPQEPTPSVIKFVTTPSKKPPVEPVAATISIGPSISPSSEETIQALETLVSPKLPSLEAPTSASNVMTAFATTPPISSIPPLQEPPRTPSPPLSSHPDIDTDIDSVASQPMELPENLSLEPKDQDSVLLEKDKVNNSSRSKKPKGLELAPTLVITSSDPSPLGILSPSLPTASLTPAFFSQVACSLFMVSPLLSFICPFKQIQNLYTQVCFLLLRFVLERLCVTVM
Method in brief: as §1

ETV2 = biological target: T4, ETV2 (Homo sapiens, UniProt O00321 1-342); settings: protein: recombinant; tags: N-terminal GST; dsDNA, one strand shown
T4 sequence: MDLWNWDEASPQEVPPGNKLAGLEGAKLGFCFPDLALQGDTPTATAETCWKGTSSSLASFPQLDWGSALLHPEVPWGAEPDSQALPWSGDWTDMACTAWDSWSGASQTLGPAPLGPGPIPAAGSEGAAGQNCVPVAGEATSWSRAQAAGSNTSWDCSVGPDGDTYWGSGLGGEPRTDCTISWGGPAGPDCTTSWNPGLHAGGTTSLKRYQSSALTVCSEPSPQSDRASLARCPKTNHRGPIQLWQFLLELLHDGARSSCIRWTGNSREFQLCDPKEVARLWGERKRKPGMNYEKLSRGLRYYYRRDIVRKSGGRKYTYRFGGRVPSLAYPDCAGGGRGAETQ
Method in brief: as §1

ELF3 = biological target: T5, ELF3 (Homo sapiens, UniProt P78545 1-371); settings: protein: recombinant; tags: N-terminal GST; dsDNA, one strand shown
T5 sequence: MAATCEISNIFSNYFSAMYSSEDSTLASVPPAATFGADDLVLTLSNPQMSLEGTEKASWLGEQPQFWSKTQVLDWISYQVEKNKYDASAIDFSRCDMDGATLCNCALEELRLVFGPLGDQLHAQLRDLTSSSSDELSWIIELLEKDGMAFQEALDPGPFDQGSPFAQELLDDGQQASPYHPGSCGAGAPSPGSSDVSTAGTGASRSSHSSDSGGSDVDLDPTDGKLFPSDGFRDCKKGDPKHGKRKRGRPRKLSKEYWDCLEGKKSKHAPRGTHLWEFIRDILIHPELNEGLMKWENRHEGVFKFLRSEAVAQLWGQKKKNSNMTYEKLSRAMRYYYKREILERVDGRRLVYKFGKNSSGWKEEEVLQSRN
Method in brief: as §1

CRX = CRX (Homo sapiens, UniProt O43186 1-299); settings: protein: recombinant; tags: N-terminal GST; dsDNA, one strand shown
Chain of CRX (O43186 whole entry): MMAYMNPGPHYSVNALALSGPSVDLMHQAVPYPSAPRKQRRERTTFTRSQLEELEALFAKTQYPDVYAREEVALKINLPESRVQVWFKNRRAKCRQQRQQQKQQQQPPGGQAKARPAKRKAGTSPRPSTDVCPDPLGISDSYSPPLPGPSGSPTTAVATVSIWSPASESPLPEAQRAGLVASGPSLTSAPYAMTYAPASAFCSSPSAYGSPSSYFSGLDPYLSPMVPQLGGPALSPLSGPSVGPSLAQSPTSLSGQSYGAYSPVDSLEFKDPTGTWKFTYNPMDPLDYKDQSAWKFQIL
Method in brief: as §1

ETV1 = ETV1 (Homo sapiens, UniProt P50549 1-477); settings: protein: recombinant; tags: N-terminal GST; dsDNA, one strand shown
Chain of ETV1 (P50549 whole entry): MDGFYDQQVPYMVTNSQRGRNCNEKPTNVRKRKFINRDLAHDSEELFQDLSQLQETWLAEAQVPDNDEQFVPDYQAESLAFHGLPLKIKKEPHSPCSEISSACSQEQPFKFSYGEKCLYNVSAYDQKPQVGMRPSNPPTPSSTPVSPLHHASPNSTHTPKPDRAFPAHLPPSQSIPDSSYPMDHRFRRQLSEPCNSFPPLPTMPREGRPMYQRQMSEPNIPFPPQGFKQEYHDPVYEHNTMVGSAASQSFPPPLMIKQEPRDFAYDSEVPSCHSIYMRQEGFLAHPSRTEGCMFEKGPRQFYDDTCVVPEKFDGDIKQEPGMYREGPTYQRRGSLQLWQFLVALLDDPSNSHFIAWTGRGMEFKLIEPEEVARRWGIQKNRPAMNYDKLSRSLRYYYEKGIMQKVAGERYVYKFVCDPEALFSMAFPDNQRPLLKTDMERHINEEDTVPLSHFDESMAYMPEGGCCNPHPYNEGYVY
Method in brief: as §1

ERF = biological target: T6, ERF (Homo sapiens, UniProt P50548 1-548); settings: protein: recombinant; tags: N-terminal GST; dsDNA, one strand shown
T6 sequence: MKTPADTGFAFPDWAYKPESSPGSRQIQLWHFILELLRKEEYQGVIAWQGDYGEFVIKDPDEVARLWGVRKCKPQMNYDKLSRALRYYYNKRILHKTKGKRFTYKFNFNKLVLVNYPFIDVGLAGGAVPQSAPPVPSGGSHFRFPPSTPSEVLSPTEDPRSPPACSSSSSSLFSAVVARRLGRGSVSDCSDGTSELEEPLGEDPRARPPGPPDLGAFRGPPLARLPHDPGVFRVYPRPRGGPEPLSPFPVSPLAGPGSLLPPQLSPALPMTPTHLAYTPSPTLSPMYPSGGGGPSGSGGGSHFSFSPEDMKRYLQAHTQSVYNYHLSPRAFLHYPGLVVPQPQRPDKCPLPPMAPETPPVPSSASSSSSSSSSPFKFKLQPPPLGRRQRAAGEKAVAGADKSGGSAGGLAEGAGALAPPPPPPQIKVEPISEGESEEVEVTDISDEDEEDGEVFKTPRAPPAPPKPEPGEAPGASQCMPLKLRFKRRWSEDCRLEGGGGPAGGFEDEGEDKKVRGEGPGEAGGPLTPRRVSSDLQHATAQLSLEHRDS
Method in brief: as §1

ETV3L = biological target: T7, ETV3L (Homo sapiens, UniProt Q6ZN32 1-361); settings: protein: recombinant; tags: N-terminal GST; dsDNA, one strand shown
T7 sequence: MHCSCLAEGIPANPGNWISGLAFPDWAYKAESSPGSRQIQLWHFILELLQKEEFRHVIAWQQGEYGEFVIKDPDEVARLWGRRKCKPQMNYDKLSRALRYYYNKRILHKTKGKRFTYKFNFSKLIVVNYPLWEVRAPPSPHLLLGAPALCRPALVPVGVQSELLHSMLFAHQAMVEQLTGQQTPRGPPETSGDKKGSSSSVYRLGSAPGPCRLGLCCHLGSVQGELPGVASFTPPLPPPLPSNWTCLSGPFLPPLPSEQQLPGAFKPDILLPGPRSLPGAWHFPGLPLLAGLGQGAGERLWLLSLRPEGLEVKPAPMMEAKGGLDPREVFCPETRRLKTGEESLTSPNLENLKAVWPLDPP
Method in brief: as §1

ETS2 = biological target: T8, ETS2 (Homo sapiens, UniProt P15036 1-469); settings: protein: recombinant; tags: N-terminal GST; dsDNA, one strand shown
T8 sequence: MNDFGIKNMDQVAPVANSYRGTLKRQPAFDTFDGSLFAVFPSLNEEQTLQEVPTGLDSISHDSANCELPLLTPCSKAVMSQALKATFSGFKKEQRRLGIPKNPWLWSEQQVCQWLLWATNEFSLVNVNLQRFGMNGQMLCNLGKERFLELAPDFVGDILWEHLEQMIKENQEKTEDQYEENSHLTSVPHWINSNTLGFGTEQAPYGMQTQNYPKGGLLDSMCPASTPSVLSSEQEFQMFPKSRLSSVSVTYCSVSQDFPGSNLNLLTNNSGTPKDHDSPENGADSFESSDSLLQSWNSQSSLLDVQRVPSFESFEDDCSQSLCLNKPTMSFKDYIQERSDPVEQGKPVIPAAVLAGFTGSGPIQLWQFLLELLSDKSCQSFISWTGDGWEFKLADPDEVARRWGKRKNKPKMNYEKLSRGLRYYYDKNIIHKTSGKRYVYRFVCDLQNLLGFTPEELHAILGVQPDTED
Method in brief: as §1

SPDEF = biological target: T9, SPDEF (Homo sapiens, UniProt O95238 1-335); settings: protein: recombinant; tags: N-terminal GST; dsDNA, one strand shown
T9 sequence: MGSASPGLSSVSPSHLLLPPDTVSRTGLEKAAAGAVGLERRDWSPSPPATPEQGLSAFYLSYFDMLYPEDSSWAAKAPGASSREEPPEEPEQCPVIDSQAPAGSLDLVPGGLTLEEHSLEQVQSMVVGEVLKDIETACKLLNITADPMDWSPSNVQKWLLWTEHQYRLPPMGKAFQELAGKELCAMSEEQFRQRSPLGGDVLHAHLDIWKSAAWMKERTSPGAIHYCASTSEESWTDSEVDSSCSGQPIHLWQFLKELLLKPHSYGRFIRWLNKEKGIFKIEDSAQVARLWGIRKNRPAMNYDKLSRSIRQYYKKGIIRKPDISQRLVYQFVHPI
Method in brief: as §1

ETV7 = biological target: T10, ETV7 (Homo sapiens, UniProt Q9Y603 1-341); settings: protein: recombinant; tags: N-terminal GST; dsDNA, one strand shown
T10 sequence: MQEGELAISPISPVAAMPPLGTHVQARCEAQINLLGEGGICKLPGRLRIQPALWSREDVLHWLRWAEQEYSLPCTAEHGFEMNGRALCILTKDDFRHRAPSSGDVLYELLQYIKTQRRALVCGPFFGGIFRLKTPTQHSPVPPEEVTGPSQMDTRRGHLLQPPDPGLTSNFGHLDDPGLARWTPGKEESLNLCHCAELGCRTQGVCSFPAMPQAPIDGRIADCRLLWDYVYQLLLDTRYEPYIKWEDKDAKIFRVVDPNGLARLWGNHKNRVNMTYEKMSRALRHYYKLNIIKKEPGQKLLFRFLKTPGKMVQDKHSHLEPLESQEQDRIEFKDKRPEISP
Method in brief: as §1

ELF5 = biological target: T11, ELF5 (Homo sapiens, UniProt Q9UKW6-2 1-255); settings: protein: recombinant; tags: N-terminal GST; dsDNA, one strand shown
T11 sequence: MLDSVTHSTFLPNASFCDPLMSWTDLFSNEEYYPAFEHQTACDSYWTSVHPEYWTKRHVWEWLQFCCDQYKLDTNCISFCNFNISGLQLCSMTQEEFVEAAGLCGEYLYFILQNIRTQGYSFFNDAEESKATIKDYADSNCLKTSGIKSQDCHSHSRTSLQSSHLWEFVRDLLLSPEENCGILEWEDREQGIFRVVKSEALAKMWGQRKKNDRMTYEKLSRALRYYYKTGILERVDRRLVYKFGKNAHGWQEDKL
Method in brief: as §1

ETV3 = biological target: T12, ETV3 (Homo sapiens, UniProt P41162-2 1-143); settings: protein: recombinant; tags: N-terminal GST; dsDNA, one strand shown
T12 sequence: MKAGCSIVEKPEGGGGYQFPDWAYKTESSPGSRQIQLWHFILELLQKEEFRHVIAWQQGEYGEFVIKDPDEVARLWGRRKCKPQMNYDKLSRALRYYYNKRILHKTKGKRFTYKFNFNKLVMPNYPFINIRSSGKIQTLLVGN
Method in brief: as §1

ETV6 = ETV6 (Homo sapiens, UniProt P41212 1-452); settings: protein: recombinant; tags: N-terminal GST; dsDNA, one strand shown
Chain of ETV6 (P41212 whole entry): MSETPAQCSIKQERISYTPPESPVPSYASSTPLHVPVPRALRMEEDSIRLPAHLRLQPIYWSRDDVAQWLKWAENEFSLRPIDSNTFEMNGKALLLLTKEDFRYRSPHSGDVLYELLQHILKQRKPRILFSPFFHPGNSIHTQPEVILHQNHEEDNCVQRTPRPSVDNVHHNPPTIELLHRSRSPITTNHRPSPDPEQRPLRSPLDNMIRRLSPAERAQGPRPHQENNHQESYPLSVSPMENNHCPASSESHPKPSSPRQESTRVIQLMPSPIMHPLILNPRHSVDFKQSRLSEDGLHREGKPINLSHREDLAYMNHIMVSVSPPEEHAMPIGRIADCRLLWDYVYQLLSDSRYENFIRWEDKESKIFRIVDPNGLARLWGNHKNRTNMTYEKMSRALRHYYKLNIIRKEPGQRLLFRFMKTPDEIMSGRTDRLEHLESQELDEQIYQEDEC
Method in brief: as §1

## TTACCT
FEV
  binding signal: 1.26 fold enrichment (6-mer frequency, TF over GST control)
ETV5
  binding signal: 1.35 fold enrichment (6-mer frequency, TF over GST control)
HSF1
  binding signal: 1.45 fold enrichment (6-mer frequency, TF over GST control)
SPIC
  binding signal: 1.01 fold enrichment (6-mer frequency, TF over GST control)
ELF4
  binding signal: 1.21 fold enrichment (6-mer frequency, TF over GST control)
ELK4
  binding signal: 1.32 fold enrichment (6-mer frequency, TF over GST control)
ETV2
  binding signal: 1.32 fold enrichment (6-mer frequency, TF over GST control)
ELF3
  binding signal: 1.2 fold enrichment (6-mer frequency, TF over GST control)
CRX
  binding signal: 2.09 fold enrichment (6-mer frequency, TF over GST control)
ETV1
  binding signal: 1.32 fold enrichment (6-mer frequency, TF over GST control)
ERF
  binding signal: 1.22 fold enrichment (6-mer frequency, TF over GST control)
ETV3L
  binding signal: 1.22 fold enrichment (6-mer frequency, TF over GST control)
ETS2
  binding signal: 1.32 fold enrichment (6-mer frequency, TF over GST control)
SPDEF
  binding signal: 1.18 fold enrichment (6-mer frequency, TF over GST control)
ETV7
  binding signal: 1.36 fold enrichment (6-mer frequency, TF over GST control)
ELF5
  binding signal: 1.28 fold enrichment (6-mer frequency, TF over GST control)
ETV3
  binding signal: 1.17 fold enrichment (6-mer frequency, TF over GST control)
ETV6
  binding signal: 1.23 fold enrichment (6-mer frequency, TF over GST control)
